# Source: PubChem BioAssay (NCATS)
# Inconclusive results are not listed. Where a call stands in place of a potency, no number is given. The source made the active and inactive calls. Calls follow the shape of the dose curve; as a rule, active = well fitted inhibition curve with a large enough effect; inconclusive = small, poorly fitted or top-dose-only effect; inactive = flat fitted curve, though single readings scatter.
# Biological target: Luciferin 4-monooxygenase (Photinus pyralis) (UniProt P08659)
# Experiment: Biochemical firefly luciferase enzyme assay for NPC (AID 624030); also: nearly all actives have a fitted effect of over 70% in size
# Conditions: purified P. pyralis luciferase, luminescence, 5 min; series mostly up to 58.6 µM
# In short: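 Counter-screen for direct inhibition of the luciferase enzyme by approved-drug library compounds, run at 10 nM enzyme in 50 mM Tris acetate (final). Luminescence was read within 5 min of enzyme-buffer addition and normalized to PTC124 versus DMSO (0%).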
# Potency is read from the fitted curve at half-maximal effect.
# Sequence of Luciferin 4-monooxygenase (Photinus pyralis) (P08659 whole entry, looked up): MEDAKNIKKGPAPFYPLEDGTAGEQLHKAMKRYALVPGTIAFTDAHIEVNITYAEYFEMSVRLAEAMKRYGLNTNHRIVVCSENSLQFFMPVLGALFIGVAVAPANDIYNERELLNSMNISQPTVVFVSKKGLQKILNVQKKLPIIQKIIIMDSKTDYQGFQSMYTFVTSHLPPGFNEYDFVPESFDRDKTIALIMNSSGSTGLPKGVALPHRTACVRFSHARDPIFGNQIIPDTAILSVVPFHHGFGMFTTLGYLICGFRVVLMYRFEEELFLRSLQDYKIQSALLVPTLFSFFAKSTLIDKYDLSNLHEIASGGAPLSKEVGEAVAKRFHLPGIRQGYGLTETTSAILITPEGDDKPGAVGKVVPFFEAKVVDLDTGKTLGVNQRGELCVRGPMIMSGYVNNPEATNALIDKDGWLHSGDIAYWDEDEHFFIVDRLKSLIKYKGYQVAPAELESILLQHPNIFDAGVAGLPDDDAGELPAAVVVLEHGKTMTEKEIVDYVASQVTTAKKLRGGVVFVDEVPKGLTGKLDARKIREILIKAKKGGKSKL
row,Structure (SMILES),Potency
1,CC1=C(C(=O)OCCN(Cc2ccccc2)c2ccccc2)C(c2cccc([N+](=O)[O-])c2)C(P2(=O)OCC(C)(C)CO2)=C(C)N1 (stereo not drawn),inactive
2,CC(CN(C)C)CN1c2ccccc2S(=O)(=O)c2ccccc21 (stereo not drawn),inactive
3,CCN(CC)CCOC(=O)c1ccc(N)cc1Cl,inactive
4,Cc1c(O)cc2c(c1C)O[C@](C)(CCC[C@H](C)CCC[C@H](C)CCCC(C)C)CC2,inactive
5,CCCC(CCC)C(N)=O,inactive
6,CC(CC(c1ccccc1)c1ccccc1)NC(C)(C)C (stereo not drawn),inactive
7,Cc1cc(Nc2ccccc2C(=O)O)ccc1Cl,16.1 µM (active)
8,O=P(O)(O)OC(CO)CO,inactive
9,CCCCC(=O)O,inactive
10,CCCC1([C@H](O)C/C=C/[C@H]2[C@H](O)CC(=O)[C@@H]2CCCCCCC(=O)OC)CCC1,inactive
11,CC1(S(=O)(=O)O)CC(=O)c2ccccc2C1=O (stereo not drawn),inactive
12,CCC(C)C(C(=O)OCC[N+](C)(CC)CC)c1ccccc1 (stereo not drawn),inactive
13,CS(=O)(=O)OCCCNCCCOS(C)(=O)=O,inactive
14,C[C@H]1C[C@@H]2[C@H]([C@@H](O)C[C@@]3(C)[C@H]2CC[C@]3(O)C(=O)COC(=O)CCC(=O)O)[C@@]2(C)C=CC(=O)C=C12,inactive
15,O=P(O)(O)C(Sc1ccc(Cl)cc1)P(=O)(O)O,inactive
16,CN[C@@H]1CCc2[nH]c3ccc(C(N)=O)cc3c2C1,inactive
17,CCCCCCCCCCCCCCCC(=O)OCCC1CCN(CCCN2c3ccccc3Sc3ccc(S(=O)(=O)N(C)C)cc32)CC1,inactive
18,CCOc1ccc(N=C(C)Nc2ccc(OCC)cc2)cc1,inactive
